Out of some 290,000 compounds screened, about 370 (0.13%) were called active. Many of the other results were omitted from the sample, so actives are more common in it than they were. Entries with a potency or affinity are not part of this list. Unmarked numbers belong to inactive results.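 The calls were made as follows: active = spots per cell inhibited over 60%, with over 100 cells counted and total cytoplasm intensity under 500,000; inconclusive = wells with under 100 cells, flagged as likely toxic; inactive = the rest.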

For this test, the target named is G-protein coupled receptor 55 (Homo sapiens) (UniProt Q9Y2T6). In words: GPR55 antagonists blocking LPI-driven arrestin recruitment, primary screen, imaging, U2OS, beta-arrestin-GFP, LPI agonist (AID 2013).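 Also: U2OS cells stably carrying GPR55 and arrestin-GFP stimulated by 5 µM LPI near EC80; imaged beta-arrestin-GFP aggregate spots per cell after agonist stimulation; plate controls were LPI-stimulated DMSO wells for no effect and DMSO wells without LPI for full effect.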 The note with it: U2OS GPR55 beta-arrestin-GFP translocation imaging, LPI antagonism; at 10 µM; hits give high values.
Sequence of G-protein coupled receptor 55 (Homo sapiens) (Q9Y2T6 whole entry, looked up): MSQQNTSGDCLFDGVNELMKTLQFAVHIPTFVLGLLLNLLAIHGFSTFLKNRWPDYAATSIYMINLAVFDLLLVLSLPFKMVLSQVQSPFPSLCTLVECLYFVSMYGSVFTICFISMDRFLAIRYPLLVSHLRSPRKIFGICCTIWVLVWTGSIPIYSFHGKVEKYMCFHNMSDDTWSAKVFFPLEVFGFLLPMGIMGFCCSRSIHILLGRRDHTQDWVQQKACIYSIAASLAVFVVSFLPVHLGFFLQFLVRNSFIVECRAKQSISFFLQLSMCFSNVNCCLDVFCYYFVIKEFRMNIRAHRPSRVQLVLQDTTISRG
Consider `N=c1c(C(=O)NC2CCCC2)cc2c(=O)n3ccccc3nc2n1C1CCCC1`, for which the inhibition is 8.6%.

`CC(C)CCNc1c(-c2cccs2)nc2ccccn12`: the inhibition was 8.2%.

On to `CCOC(=O)c1nc(Nc2ccc(C)cc2)c2ccccc2n1`, for which the inhibition is 11.6%.

In the case of `Cc1ccc(OC(=O)c2ccc(N3CCOCC3)c([N+](=O)[O-])c2)cc1`, the inhibition is 2.8%.

For the compound `CN(c1ccc(C(=O)NCCSCc2ccccc2)cc1)S(=O)(=O)c1ccccc1`, the inhibition was -5.5%.

As for `CC(c1nnnn1C(C)(C)C)N(Cc1cccnc1)Cc1ccccc1Cl` (stereo unspecified), the inhibition was 11.1%.

With `C=CCNC(=O)c1ccc([N+](=O)[O-])c(Cl)c1`, the inhibition was -0.3%.

Turning to `CC12CCC(C/C1=N\N=C1\NC(=O)/C(=C\c3ccc(Cl)cc3)S1)C2(C)C` (stereo unspecified), the inhibition was 41.5%.

Consider `CC/C(=C/c1sc2ccc(C)cc2[n+]1CCO)SC`, for which the inhibition was -7.4%.

For `O=C(Nc1ccccc1N1CCOCC1)c1cccnc1Cl`, the inhibition was 3.4%.

Turning to `COC(=O)C1=C(N)Oc2c(oc(CO)cc2=O)C1c1ccc(F)cc1` (stereo unspecified), the inhibition is 6%.

`O=[N+]([O-])c1ccc(C2CNC(c3ccccc3)O2)cc1` (stereo unspecified): the inhibition was 7.3%.

As to `Cc1nc(N2CCN(C(=O)c3ccco3)CC2)c2c3c(sc2n1)CCC3`, the inhibition was 46.7%.

Consider `CCOC(=O)C1=C(O)C(=O)N(c2ccccc2)C1c1cccc([N+](=O)[O-])c1` (stereo unspecified), for which the inhibition was -3.6%.

Consider `O=C(c1ccco1)N(CCCN1CCOCC1)c1nc(-c2ccc(Cl)cc2)cs1`, for which the inhibition was 69.4% (active).

`Cc1cccc(N(CC(O)CON=C2c3ccccc3-c3ccccc32)S(C)(=O)=O)c1` (stereo unspecified): the inhibition is 30.8%.

In the case of `Cc1ccccc1NC(=O)CSc1nc2ccccc2o1`, the inhibition is -27.6%.

Consider `COc1ccccc1/C=C(/C#N)C(=O)O`, for which the inhibition is 7%.

Turning to `CC(C)(C)c1csc(NC(=O)CSc2nc3ccccc3c(=O)[nH]2)n1`, the inhibition was -12.6%.

In the case of `COc1cc(/C=N/NC(=O)c2cc(C3CC3)[nH]n2)ccc1O`, the inhibition is 6.5%.

Regarding `CN1CCN(CC(O)Cn2c3ccccc3c3ccccc32)CC1` (stereo unspecified), the inhibition is -3.3%.

For `COc1ccc(C2c3c(-c4ccccc4O)n[nH]c3C(=O)N2Cc2ccco2)cc1OC` (stereo unspecified), the inhibition is -6.4%.

Consider `C=CCn1c(CCc2ccccc2)nnc1SCC(N)=O`, for which the inhibition was 1.8%.

As for `Cc1ccc(C(C)C)c(OCC(O)CN2CCc3ccccc3C2)c1` (stereo unspecified), the inhibition is 2.1%.

As for `COc1ccc(OC)c(-n2c(C)cc(/C=C3\C(=N)N4N=C(CC(=O)N5CCOCC5)SC4=NC3=O)c2C)c1`, the inhibition is 21.8%.

For `Cc1cc(C)c(C)c(Oc2ncnc(N)c2[N+](=O)[O-])c1`, the inhibition is 0.6%.

On to `COc1ccccc1NS(=O)(=O)c1cccc(NC(=S)NCCN2CCOCC2)c1`, for which the inhibition is 0.8%.

`CC(=O)N(c1ccccc1)C1CC(C)N(C(=O)c2ccccc2)c2ccccc21` (stereo unspecified): the inhibition is 13.6%.

As for `O=C1/C(=C/c2ccc([N+](=O)[O-])cc2)CCc2ccccc21`, the inhibition was 6.9%.

In the case of `COC(=O)c1ccc(N(CC(=O)NC2CCCCC2)C(=O)CNC(=O)c2ccco2)cc1`, the inhibition was -3.6%.

Regarding `CCc1ccc2oc(C(=O)NC3CCS(=O)(=O)C3)cc(=O)c2c1` (stereo unspecified), the inhibition is 0.2%.

In the case of `CCCS(=O)(=O)N1CCCC(C(=O)Oc2ccc(C)c(C)c2)C1` (stereo unspecified), the inhibition was -6.5%.

For `O=C(Nc1ccc(C(O)(C(F)(F)F)C(F)(F)F)cc1)c1ccc(Cl)c([N+](=O)[O-])c1`, the inhibition was 88.6% (active).

With `COc1ccc(C)cc1Nc1n[n+](-c2ccccc2)c(-c2ccc(C(=O)O)cc2)s1`, the inhibition is 4.6%.

On to `CCCSC(=S)NC1CCS(=O)(=O)C1` (stereo unspecified), for which the inhibition was 1.1%.

For `Cc1cc(C)n(/C(=C\N(C)C)C(=O)c2ccc(Cl)cc2)n1`, the inhibition is 6.9%.

Take `COc1ccc(S(=O)(=O)N(CC(=O)NCc2ccncc2)c2cc(C)cc(C)c2)cc1OC`: the inhibition was 14.3%.

In the case of `O=C(NC(=S)NCCC1=CCCCC1)c1ccc(Br)o1`, the inhibition is 4.9%.

In the case of `Clc1cccc(-c2cc3nc4c(c(N5CCOCC5)n3n2)CCCC4)c1`, the inhibition is -8.9%.

For `COc1ccc(OC)c(/C=C/C(=O)Nc2cccc(S(=O)(=O)N3CCCC3)c2)c1`, the inhibition is -3.3%.

On to `CC(=O)N1CCOc2ccc(S(=O)(=O)N3CCC(C)CC3)cc21`, for which the inhibition was 7.2%.

Consider `Cc1ccc(OCc2cn3cccnc3n2)cc1`, for which the inhibition is 12.3%.

Consider `O=C(Oc1ccc(N2C(=O)C3C4CCC(C4)C3C2=O)cc1)c1ccco1` (stereo unspecified), for which the inhibition is 15.6%.

As for `CCCN1C=CC(=CC=C(C#N)C#N)C=C1`, the inhibition was 52.4%.

Regarding `COc1ccccc1N1CCN(CCCCOc2ccc(C)cc2C)CC1`, the inhibition is 18.9%.

Take `CC(C)(C)C(=O)COC(=O)c1cc(-c2ccncc2)nc2ccccc12`: the inhibition is 2.9%.

Consider `Cc1ccc(/C=N/NC(=O)c2nnn(-c3nonc3N)c2C(C)C)s1`, for which the inhibition was 4%.

`COc1ccc(CCN2C(=O)c3[nH]nc(-c4ccccc4O)c3C2c2ccccc2)cc1OC` (stereo unspecified): the inhibition was 1.6%.

Regarding `Cc1cc(=O)oc2cc(OCC(=O)N3CCN(c4ccccc4)CC3)c(Cl)cc12`, the inhibition is 6.4%.

As for `Cc1cc(C(=O)CSc2nnnn2-c2ccc(O)cc2)c(C)n1C`, the inhibition is 3.7%.

As for `CCOC(=O)c1c(N)sc(N)c1C(=O)OCC`, the inhibition is 6.2%.

`COc1ccc(/C=c2\s/c(=C(/C#N)C(=O)NCc3ccco3)n(-c3ccccc3)c2=O)cc1`: the inhibition is 2.8%.

In the case of `CCC(C)NC(=O)C(Sc1ccccc1)c1ccccc1` (stereo unspecified), the inhibition was -0.3%.

Consider `Cc1ccc(N(CC(O)CON=C2c3ccccc3-c3ccccc32)S(C)(=O)=O)cc1` (stereo unspecified), for which the inhibition is 2.5%.

In the case of `O=[N+]([O-])CC(=Nc1ccc(F)cc1)N/N=C\c1oc(O)c2ccccc12`, the inhibition was 15.6%.

Take `COc1ccc(C(=O)N(CCCO)C(C)C(=O)NC2CCCCC2)cc1OC` (stereo unspecified): the inhibition is -11.9%.

As for `Cc1ccc(NC(=O)COc2nsnc2N2CCOCC2)cc1Cl`, the inhibition was -2.9%.

For `O=C(Cn1c(=O)c2cccn2c2cccnc21)N1CCN(c2ccc(Cl)cc2)CC1`, the inhibition was -2.4%.

Consider `C=CCn1c(SCC(=O)NC(=O)c2cccn2C)nc2ccccc2c1=O`, for which the inhibition was 4.4%.

Regarding `Cc1sc(NC(=O)c2cc(-c3ccccc3)nc3ccccc23)c(C(N)=O)c1C`, the inhibition was -0.9%.

On to `Cc1ccccc1C(=O)Nc1ccc(S(=O)(=O)Nc2onc(C)c2C)cc1`, for which the inhibition is 6.6%.

`O=[N+]([O-])c1ccc(N/N=C2\CC3CC=CC23)cc1` (stereo unspecified): the inhibition is -7.7%.

On to `CCN(c1cccc(C)c1)S(=O)(=O)c1ccc2c(c1)oc(=O)n2C`, for which the inhibition is 1.9%.

For the compound `c1ccc(Nc2nc(NCc3ccco3)c3ccccc3n2)cc1`, the inhibition is 73.7% (active).

`CS(=O)(=O)N(CC(O)CON=C1c2ccccc2-c2ccccc21)c1ccc(F)cc1` (stereo unspecified): the inhibition was 4.1%.

As for `CCCCCn1c(C(Cc2ccccc2)NC(=O)COC)nc2ccccc21` (stereo unspecified), the inhibition was 25.9%.

On to `COc1cc(NC(=O)CSCC(=O)Nc2cc(OC)cc(OC)c2)cc(OC)c1`, for which the inhibition was -13.3%.

`O=S(=O)(c1ccccc1)N1CCCc2ccccc21`: the inhibition is 0.9%.

Take `COC(=O)c1sccc1NC(=S)N1CCCCC1`: the inhibition was -4.6%.

`COc1ccc(Br)cc1S(=O)(=O)Nc1cccc(C)n1`: the inhibition was 9.5%.

In the case of `CCOC(=O)c1cc2c(=O)n3ccccc3nc2n(Cc2ccccc2Cl)c1=N`, the inhibition was 38.5%.

For `COc1cccc(NC(=O)COC(=O)C2C3CC4OC(=O)C2C4C3)c1` (stereo unspecified), the inhibition is 2.1%.

For the compound `CCOC(=O)C1CCN(CC(=O)Nc2ccc(OC)c(Cl)c2)CC1`, the inhibition was 17.5%.

Take `C=CCOc1c(CNc2cccc(C(=O)O)c2)cccc1OC`: the inhibition was 4.5%.

As for `CC(=O)Nc1ccc(NC(=O)C(Sc2ccccc2)c2ccccc2)cc1` (stereo unspecified), the inhibition is -1.5%.

Regarding `CCOC(=O)C1=C(C)NC(C)=C(C(=O)OC)C1c1cccc([N+](=O)[O-])c1` (stereo unspecified), the inhibition was 14.8%.

Consider `C=CCCc1ccc(C#N)c(SCc2c(C(=O)OCC)c3cc(OC(C)=O)c(Br)cc3n2C)n1`, for which the inhibition is -23.2%.

`COc1cccc(N2CCN(c3ncnc4c3[nH]c3ccc(F)cc34)CC2C)c1` (stereo unspecified): the inhibition was 91.8% (active).

Take `CCCSc1ncc(Cl)c(C(=O)Nc2ccc(S(=O)(=O)Nc3ncccn3)cc2)n1`: the inhibition is 7.3%.

For the compound `COc1cccc(C2CC(c3cccc(NS(C)(=O)=O)c3)=NN2C(=O)c2ccccc2)c1OC` (stereo unspecified), the inhibition is 10.9%.

`COc1cc(OC)c(-c2sc(Nc3ccccc3)n[n+]2-c2ccc(F)cc2)cc1OC`: the inhibition is -3%.

For `Cc1ccc(C(=O)C(C)OC(=O)c2ccccc2[N+](=O)[O-])cc1` (stereo unspecified), the inhibition was 9.5%.

As for `Cc1cc(C2(c3ccc(O)c(C)c3)OC(=O)c3ccccc32)ccc1O`, the inhibition is 83.2% (active).

Regarding `Cc1ccc(-n2ncc3c2CC(C)(C)CC3NC(=O)C2CCOCC2)cc1` (stereo unspecified), the inhibition was 9.6%.

On to `CCOC(=O)C1=C(C)NC(C)=C(C(=O)OCC)C1c1ccc(C)o1`, for which the inhibition is 10.1%.

On to `O=C(Nc1nc(-c2ccc(F)c(F)c2)cs1)c1ccc(OCC2CCCO2)cc1` (stereo unspecified), for which the inhibition was -5.3%.

Consider `O=C(COc1ccc([N+](=O)[O-])cc1)Nc1ccccc1N1CCCC1`, for which the inhibition is 7.8%.

Turning to `Cc1ccnc2c(N3C(=O)C4C5c6ccccc6C(c6ccccc65)C4C3=O)cccc12` (stereo unspecified), the inhibition was 13.1%.

`CCS(=O)(=O)c1ccc(-c2csc(-c3ccccc3)n2)c(Cl)c1Cl`: the inhibition was 31.4%.

On to `COc1ccc(Br)cc1S(=O)(=O)n1ccnc1`, for which the inhibition was 3.5%.

Regarding `COc1ccc(S(=O)(=O)N2CCCCCC2)cc1N(C)S(=O)(=O)c1ccc(Cl)cc1`, the inhibition is 18.7%.

As to `Cc1ccc(S(=O)(=O)N2CCN(c3nc(C(C)C)c4c(c3C#N)CC(C)(C)OC4)CC2)cc1`, the inhibition is 2.3%.

On to `N=c1c2c(ncn1CCN1CCOCC1)Oc1cc(O)ccc1C2c1ccccc1` (stereo unspecified), for which the inhibition is 16.4%.

With `COc1ccc(-n2c(C)cc(C=O)c2C)cc1Cl`, the inhibition was 15.8%.

`CC(=O)Nc1ccc(S(=O)(=O)NCCC(=O)N2CCc3ccccc32)cc1`: the inhibition was 2.8%.

For `Cc1ccc(NC(=O)CN(C)C(=O)CCOc2cccc(C)c2)cc1`, the inhibition is 7.3%.

Source of the values: PubChem BioAssay AID2013 (Sanford-Burnham Center for Chemical Genomics, 2009).
